Experimental data reported in PubChem BioAssay (NCATS).
Inconclusive results are not listed. Where a call stands in place of a potency, no number is given. Calls of active or inactive are those of the source. Calls come from the whole dose curve; as a rule, active = well fitted curve in the direction sought with a large enough effect; inconclusive = small, poorly fitted or top-dose-only effect, or another doubt; inactive = no such curve, though single readings can be large; an effect the other way counts as inactive or inconclusive.

assay: Primary qHTS for inhibitors of nuclear receptor binding SET domain protein 2 (NSD2) in an isogenic RCH-ACV NSD2 p.E1099K mutant (9B) (AID 1645876); conditions: RCH-ACV NSD2 E1099K (9B) viability, CellTiter-Glo, 72 h; series mostly up to 44.9 µM
Note: nearly all actives have a fitted effect of over 70% in size.

| SMILES | Potency |
| --- | --- |
| CNC(C)C(=O)NC(C(=O)N1CCCC1C(=O)Nc1cccc2ncccc12)C(C)C (stereo not drawn) | inactive |
| CN1CCN(c2nc(-c3ccc(C(=O)NC4(C(=O)NCC#N)CCCCC4)cc3)cs2)CC1 | inactive |
| COc1cccc(CNc2ccc(S(=O)(=O)Nc3nc4ccccc4s3)cc2)c1O | inactive |
| COc1cccc(OC)c1-c1ccc(C[C@H](NC(=O)c2c(Cl)cccc2Cl)C(=O)O)cc1 | inactive |
| CC[C@@H](Nc1c(Nc2cccc(C(=O)N(C)C)c2O)c(=O)c1=O)c1ccc(C)o1 | inactive |
| O=C(Nc1cc(-c2ccccc2)nn1-c1ccccc1)c1ccc([N+](=O)[O-])cc1 | inactive |
| COc1ccc(Oc2c(Cl)cnn(C3c4ccccc4-c4ccccc43)c2=O)cc1 | inactive |
| COc1cc(OC)cc(-c2ccc3c(-c4ccc(F)cc4)[nH]nc3n2)c1 | inactive |
| CC(C(=O)Nc1cc(C#N)ccc1CCCC(=O)O)c1ccc(F)c2ccccc12 (stereo not drawn) | inactive |
| C[C@@H](NC(=O)c1cc(C(=O)N[C@@H](Cc2ccccc2)[C@H](O)CNC2CC2)cc(N(C)S(C)(=O)=O)c1)c1ccccc1 | inactive |
| Cc1cn(C[C@H](N)C(=O)O)c(=O)n(Cc2ccsc2C(=O)O)c1=O | inactive |
| Cc1cc(C(=O)N2Cc3cnn(C)c3Nc3ccccc32)ccc1CNC(=O)N1CCN(Cc2cc(O)cc(O)c2)CC1 | inactive |
| COc1ccc(CC(=O)NCc2ccccc2-c2ccccc2C(=O)NCCc2cccnc2)cc1 | inactive |
| COC(=O)Cn1nc(-c2cccc(OC)c2)c2ccccc21 | inactive |
| Cc1ccc(Cl)cc1N(CC(=O)Nc1c(F)cccc1F)S(C)(=O)=O | inactive |
| O=C(CC1CC(c2ccc(F)cc2F)=NO1)N1CCOCC1 (stereo not drawn) | inactive |

| SMILES | Potency |
| --- | --- |
| Nc1c(-c2ccccc2)nc(Cl)c2c(O)n[nH]c(=O)c12 | inactive |
| COc1ccc(-n2[nH]c3c(cnc4ccccc43)c2=O)cc1 | inactive |
| CS(=O)(=O)c1ccccc1N1CCN(c2nc3c(c(=O)[nH]2)CSCC3)CC1 | inactive |
| O=C(c1c2ccccc2cc2ccccc12)N1CCC(N2CCC[C@@H](C(=O)N3CCOCC3)C2)CC1 | inactive |
| CC1(C)CC=C(C#Cc2ccccc2)c2cc(/C=C/c3ccc(C(=O)O)cc3)ccc21 | inactive |
| COc1cn(-c2ccc(-n3cccn3)cc2F)nc(-c2ccnn2-c2ccccc2)c1=O | inactive |
| C[C@@H](c1ccccc1)N(C(N)=NC#N)c1cccc2ncccc12 | inactive |
| O=C(N[C@H](Cc1ccccc1)C(=O)O)c1sc2cc(F)ccc2c1Cl | inactive |
| Cc1cn(-c2cc(NC(=O)c3ccc(C)c(Nc4nccc(-c5cnccn5)n4)c3)cc(C(F)(F)F)c2)cn1 | inactive |
| Fc1ccccc1-c1nc2ccn(Cc3ccc(-c4ccc(C(F)(F)F)cc4C(F)(F)F)nn3)cc-2n1 | inactive |
| COc1ccc(-n2c(SCC#N)nc3sc4c(c3c2=O)CCCC4)cc1 | inactive |
| CN1CCN(C2=Nc3ccccc3Nc3ccc(O)cc32)CC1 | inactive |
| CC(C)Oc1ccc(-c2nc(-c3cccc4c3CCC4NCCC(=O)O)no2)cc1C#N (stereo not drawn) | inactive |
| CN(C)C(=O)C(O)C(Cc1ccccc1)NC(=O)c1cc2cc(Cl)ccc2[nH]1 (stereo not drawn) | inactive |
| COc1ccc(-n2c(=O)[nH]c3cc(C(=O)NCc4ccc(Cl)cc4)sc3c2=O)nc1OC | inactive |
| CN(C)c1ccc(C2O[C@@H](c3ccccc3)C[C@H](c3ccccc3)O2)cc1 (stereo partly drawn) | inactive |

assay: Primary qHTS for inhibitors of nuclear receptor binding SET domain protein 2 (NSD2) in an RCH-ACV wild type WT cells (2C) (AID 1645877); conditions: RCH-ACV (leukaemia line) NSD2 WT (2C) viability, CellTiter-Glo, 72 h; series mostly up to 44.9 µM; note: potency is the fitted concentration of half-maximal effect

| SMILES | Potency |
| --- | --- |
| CNC(C)C(=O)NC(C(=O)N1CCCC1C(=O)Nc1cccc2ncccc12)C(C)C (stereo not drawn) | inactive |
| CN1CCN(c2nc(-c3ccc(C(=O)NC4(C(=O)NCC#N)CCCCC4)cc3)cs2)CC1 | inactive |
| COc1cccc(CNc2ccc(S(=O)(=O)Nc3nc4ccccc4s3)cc2)c1O | inactive |
| O=C(c1ccc(Cl)c([N+](=O)[O-])c1)N1CCN(c2ccccc2F)CC1 | 16.3 µM (active) |
| COc1cccc(OC)c1-c1ccc(C[C@H](NC(=O)c2c(Cl)cccc2Cl)C(=O)O)cc1 | inactive |
| O=C(Nc1cc(-c2ccccc2)nn1-c1ccccc1)c1ccc([N+](=O)[O-])cc1 | inactive |
| COc1cc(OC)cc(-c2ccc3c(-c4ccc(F)cc4)[nH]nc3n2)c1 | inactive |
| CC(C(=O)Nc1cc(C#N)ccc1CCCC(=O)O)c1ccc(F)c2ccccc12 (stereo not drawn) | inactive |
| Cc1cn(C[C@H](N)C(=O)O)c(=O)n(Cc2ccsc2C(=O)O)c1=O | inactive |
| Cc1cc(C(=O)N2Cc3cnn(C)c3Nc3ccccc32)ccc1CNC(=O)N1CCN(Cc2cc(O)cc(O)c2)CC1 | inactive |
| COc1ccc(CC(=O)NCc2ccccc2-c2ccccc2C(=O)NCCc2cccnc2)cc1 | inactive |
| COC(=O)Cn1nc(-c2cccc(OC)c2)c2ccccc21 | inactive |
| Cc1ccc(Cl)cc1N(CC(=O)Nc1c(F)cccc1F)S(C)(=O)=O | inactive |
| O=C(CC1CC(c2ccc(F)cc2F)=NO1)N1CCOCC1 (stereo not drawn) | inactive |
| Nc1c(-c2ccccc2)nc(Cl)c2c(O)n[nH]c(=O)c12 | inactive |
| COc1ccc(-n2[nH]c3c(cnc4ccccc43)c2=O)cc1 | inactive |

| SMILES | Potency |
| --- | --- |
| CS(=O)(=O)c1ccccc1N1CCN(c2nc3c(c(=O)[nH]2)CSCC3)CC1 | inactive |
| O=C(c1c2ccccc2cc2ccccc12)N1CCC(N2CCC[C@@H](C(=O)N3CCOCC3)C2)CC1 | inactive |
| COc1cn(-c2ccc(-n3cccn3)cc2F)nc(-c2ccnn2-c2ccccc2)c1=O | inactive |
| C[C@@H](c1ccccc1)N(C(N)=NC#N)c1cccc2ncccc12 | inactive |
| COc1cccc(C(=O)NCCNc2nc3cc(C)cc(C)c3cc2C#N)c1 | inactive |
| O=C(N[C@H](Cc1ccccc1)C(=O)O)c1sc2cc(F)ccc2c1Cl | inactive |
| Cc1cn(-c2cc(NC(=O)c3ccc(C)c(Nc4nccc(-c5cnccn5)n4)c3)cc(C(F)(F)F)c2)cn1 | inactive |
| Fc1ccccc1-c1nc2ccn(Cc3ccc(-c4ccc(C(F)(F)F)cc4C(F)(F)F)nn3)cc-2n1 | inactive |
| COc1ccc(-n2c(SCC#N)nc3sc4c(c3c2=O)CCCC4)cc1 | inactive |
| On1ncc(C2CCNCC2)c1-c1cccc(-c2ccccc2)c1 | inactive |
| CN1CCN(C2=Nc3ccccc3Nc3ccc(O)cc32)CC1 | inactive |
| O=C(Nc1cc(-c2ccccc2)nn1-c1ccccc1F)c1ccc([N+](=O)[O-])cc1 | inactive |
| CC(C)Oc1ccc(-c2nc(-c3cccc4c3CCC4NCCC(=O)O)no2)cc1C#N (stereo not drawn) | inactive |
| CN(C)C(=O)C(O)C(Cc1ccccc1)NC(=O)c1cc2cc(Cl)ccc2[nH]1 (stereo not drawn) | inactive |
| COc1ccc(-n2c(=O)[nH]c3cc(C(=O)NCc4ccc(Cl)cc4)sc3c2=O)nc1OC | inactive |
